Structures are written as SMILES. Active and inactive are the calls of the source. How the source made its calls: active means hit-call score of the fitted dose curve at least 0.9, where 1 is the maximum; inactive means score below 0.9.

Chain of Transcription factor Sp1 (Homo sapiens) (P08047 whole entry, looked up): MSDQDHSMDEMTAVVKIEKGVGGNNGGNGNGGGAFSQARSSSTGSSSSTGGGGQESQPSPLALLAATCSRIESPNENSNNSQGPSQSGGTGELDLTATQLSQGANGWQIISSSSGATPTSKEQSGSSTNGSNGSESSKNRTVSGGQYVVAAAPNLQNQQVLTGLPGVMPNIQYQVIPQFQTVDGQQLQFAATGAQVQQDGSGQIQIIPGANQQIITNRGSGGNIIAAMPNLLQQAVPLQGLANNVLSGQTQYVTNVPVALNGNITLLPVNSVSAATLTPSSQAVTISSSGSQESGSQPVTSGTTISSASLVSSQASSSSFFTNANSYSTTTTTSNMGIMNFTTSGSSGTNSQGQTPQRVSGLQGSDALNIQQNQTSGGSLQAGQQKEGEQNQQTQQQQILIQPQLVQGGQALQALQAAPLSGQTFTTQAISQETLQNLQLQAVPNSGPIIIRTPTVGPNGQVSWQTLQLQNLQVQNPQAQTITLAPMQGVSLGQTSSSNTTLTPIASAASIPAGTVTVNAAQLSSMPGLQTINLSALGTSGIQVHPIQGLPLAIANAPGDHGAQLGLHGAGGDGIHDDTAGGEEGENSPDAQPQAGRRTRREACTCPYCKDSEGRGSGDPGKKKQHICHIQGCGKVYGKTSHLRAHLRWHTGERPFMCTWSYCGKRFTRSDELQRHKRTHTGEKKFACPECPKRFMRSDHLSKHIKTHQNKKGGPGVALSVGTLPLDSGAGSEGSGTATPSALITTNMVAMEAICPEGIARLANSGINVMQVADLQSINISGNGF

The assay deals with Transcription factor Sp1 (Homo sapiens) (UniProt P08047). Description: ATG_Sp1_CIS: Attagene CIS-FACTORIAL HepG2 Assay for human Specificity Protein 1 (Sp1) (AID 2282961). The following applies: HepG2 Sp1 cis-reporter transcription, actives raise or lower the signal. On the procedure:
ATG_CIS is a cell-based, multiplexed-readout assay that uses HepG2, a human liver cell line, with measurements taken at 24 hours after chemical dosing in a 24-well plate.ATG_Sp1_CIS is one of 52 assay component(s) measured or calculated from the ATG_CIS assay. It is designed to make measurements of mRNA induction, a form of inducible reporter, as detected with fluorescence intensity signals by Reverse transcription polymerase chain reaction (RT-PCR) and Capillary electrophoresis technology.Data from the assay component ATG_Sp1_CIS was analyzed into 1 assay endpoint. This assay endpoint, ATG_Sp1_CIS, was analyzed with bidirectional fitting relative to DMSO as the negative control and baseline of activity. Using a type of inducible reporter, measures of mRNA for gain or loss-of-signal activity can be used to understand the reporter gene at the transcription factor-level as they relate to the gene SP1. Furthermore, this assay endpoint can be referred to as a primary readout, because this assay has produced multiple assay endpoints where this one serves a reporter gene function. To generalize the intended target to other relatable targets, this assay endpoint is annotated to the dna binding intended target family, where the subfamily is zinc finger.
Human liver HepG2 cells are transiently transfected with multiple reporter transcription units (MRTUs) in 6-well plates using FuGene 6 reagent (Roche; 3 ml FuGene/1 mg DNA). The MRTU constructs are regulated by a cis-regulating element (promoter). […] A major difference between the CIS and TRANS system is that in CIS activities of endogenous TFs are measured, whereas the TRANS assay evaluates changes in activities of exogenous, chimeric NR-Gal4 proteins. […] At the end of 24 hour incubation, total RNA was isolated using TriZol reagent (Invitrogen). The isolated RNA is then reverse-transcribed using oligo(dT) primer and Mo-MLV reverse transcriptase (Invitrogen) with DNAse I (Ambion) treatment for 30 min. The one-tenth of the produced cDNA was amplified by PCR using Taq DNA polymerase (Invitrogen) and two reporter sequence-specific primers. The PCR products were fluorescently labeled by primer extension with 6-arboxyfluorescein (6-FAM) 5'-labeled reporter sequence-specific primer (2 min at 95 C, 20 s at 68 C and 10 min at 72 C) and these products were digested with 5U of HpaI (New England Biolabs) for 2h at 37 C. The fragments were purified using Qiaquick PCR columns (Qiagen), analyzed on an ABI 3130xL genetic analyzer (Applied Biosystems) with peak positions identified by using a set of X-rhodamine (ROX)-labeled MapMarker1000 molecular weight standards (BioVentures). The raw capillary electrophoresis data was processed using Attagraph software (Attagene).
As for `CC(=O)Nc1ccc(C)cc1C`, the call was inactive. With `OCCCCCO`, the result was inactive.

On to `CCCCCCCCC`, for which the compound was classed as inactive. In the case of `CC(C)C[C@H]1C(=O)N2CCC[C@H]2[C@]2(O)O[C@](NC(=O)[C@@H]3C=C4c5cccc6[nH]c(Br)c(c56)C[C@H]4N(C)C3)(C(C)C)C(=O)N12`, the AC50 – broadly, the concentration giving half of the maximal activity seen – was 2910 nM (active). Consider `O=C(Oc1ccccc1)c1ccc(O)cc1`, for which the call was inactive. Same read-out and setting: the same measure for `CC(C)(C)c1n[nH]c(=S)n(N)c1=O`: “inactive”. On the same count and under the same terms, next, `Cc1ccc2ccccc2n1`: “inactive”.

As to `O=C[C@@H](O)[C@H](O)[C@H](O)CO`, the compound was classed as inactive. Take `CC(=O)C(=O)O`: the outcome was inactive.

`Cc1c(N(C)C)c(=O)n(-c2ccccc2)n1C`: the compound was called inactive. On to `CCCCCCOC(=O)CC`, for which the result was inactive. On to `O=C=NC1CCC(CC2CCC(N=C=O)CC2)CC1` (stereo not given), for which the compound was called inactive. For the compound `CCOc1ccccc1OCC`, the call was inactive. `CCCC(=O)OCCC(C)CCC=C(C)C` (stereo not given): the compound was classed as inactive.

As to `CCC/C=C/C=O`, the result was inactive. For `O=C(O)COCCN1CCN(C(c2ccccc2)c2ccc(Cl)cc2)CC1` (stereo not given), the compound was classed as inactive. As for `Cc1ccc(C(C)C)cc1O`, the outcome was inactive. Turning to `CC1(CO)CN(c2ccccc2)NC1=O` (stereo not given), the outcome was inactive. With `CC(C)(C#N)c1cc(Cn2cncn2)cc(C(C)(C)C#N)c1`, the compound was classed as inactive. Regarding `CCCCOCCOCCSC#N`, the call was inactive.

On to `CC(C)(C)NC(N)=O`, for which the outcome was inactive.

On to `FC1(F)C(F)(F)C(F)(F)C2(F)C(F)(C1(F)F)C(F)(F)C(F)(F)C1(F)C(F)(F)C(F)(F)C(F)(F)C(F)(F)C12F` (stereo not given), for which the result was inactive. Still for that read-out and setting: next, `C[Si](O[Si](C)(C)C)O[Si](C)(C)C`: “inactive”; `O=C1NC(=O)c2ccccc21`: “inactive”. In the case of `CNC[C@H](O)c1cccc(O)c1`, the compound was called inactive. Consider `CO[Si](CCCn1c(=O)n(CCC[Si](OC)(OC)OC)c(=O)n(CCC[Si](OC)(OC)OC)c1=O)(OC)OC`, for which the outcome was inactive.

Take `Cc1ccc(S)cc1`: the outcome was inactive. On the same count and under the same terms, next, `CC1(C)[C@H](C(=O)OCc2cccc(Oc3ccccc3)c2)[C@@H]1C=C(Cl)Cl`: “inactive”. Take `COC(=O)OC`: the compound was classed as inactive. `C=C(C)C(=O)Nc1ccc(Cl)c(Cl)c1`: the call was inactive. As for `c1ccc2c(c1)c1cccc3ccc4cccc2c4c31`, the call was inactive. For `CC(=O)OCCOC(C)=O`, the result was inactive. On to `[Ca+2]`, for which the compound was called inactive. Turning to `CN(C)CCOCCN(C)C`, the compound was classed as inactive. Consider `O=S(=O)(O)c1ccc(O)c2ncccc12`, for which the outcome was inactive. For the compound `c1ccc2[nH]ccc2c1`, the compound was called inactive. `C=O`: the call was inactive.

As to `OCCOCCOCCOCCO`, the result was inactive. For the compound `CCCCCC(CO)CCC` (stereo not given), the result was inactive. Turning to `CNCCO`, the compound was classed as inactive.

Source of the values: PubChem BioAssay (EPA / NIEHS).
